We go through 27 compounds from ChEMBL document CHEMBL4513216, “Probing the Open Global Health Chemical Diversity Library for Multistage-Active Starting Points for Next-Generation Antimalarials” (ACS Infect Dis, 2020).

The whole screen tested about 68,000 compounds, of which about 2,700 (4%) showed an effect of 50% or more. Only a selection was taken, and strong results are over-represented in it overall.

In this experiment the test system is Plasmodium berghei. As to the kind of experiment: Screen against P. berghei liver stage (PbLuc), transformed with Luciferase, at 2uM. In kind it is functional, HepG2. As to conditions: tested at 2 uM.
Take `CN(Cc1ccco1)[C@@H]1CN(Cc2ccoc2)C[C@@H]2CCCO[C@@H]21`: the INHIBITION is listed as -11.13%.
The figure for `Cc1cc(CC(=O)N(C)Cc2cccc(OC(C)C)c2)n[nH]1` is -75.84%; for `CC(C)c1nn(C)c(N(C)C)c1CNCc1ccc(N(C)C)nc1` it is -4.43%; for `COc1c(F)ccc(C(=O)N2CC[C@H](CO)[C@@H](O)C2)c1F` it is -15.37%.
On to `CCc1nnc2n1CCN(C=C1NN=C(c3occc3C)O1)C2`, for which the INHIBITION was found to be -27.57%.
For `Cc1nc2ncc3c(=O)n(C)ccc3n2n1` the value was -42.16%; for `CN(C)c1ccc(C(=O)N2CCN(Cc3cscn3)CC2)cn1`, 19.18%; for `Cc1c(C(=O)N2CCC2(C)C)nnn1-c1cccc2cnccc12`, 9.78%.
For `Cc1ccc2c(c1)SCC(=O)N2CC(=O)N1CCC[C@H]1c1nc(C)no1` the value was 22%.
On to `O=C(NCc1nnc2n1CCC2)c1cn(-c2ccccc2Br)nn1`, for which the INHIBITION worked out at -17.44%.
For `CSc1ccc(C(CC(=O)O)NC(=O)c2cc(C)on2)cc1` (configuration not stated) the value was -70.44%; for `Cc1nc(=O)c(CC(=O)N2C[C@H]3CC[C@@H](C2)N(CC2CCC2)C3)c(C)[nH]1`, 25.47%; for `c1csc(-c2nc(CN3CCOC(Cn4cncn4)C3)co2)c1` (configuration not stated), 71.48%.
As for `CN(C)C(=O)CN1CCN(c2ncccn2)[C@@H]2CS(=O)(=O)C[C@@H]21`, the INHIBITION came out at 58.69%.
As to `Cc1nc(CC(=O)N2CCCC(n3ccnc3C(C)C)C2)cs1` (configuration not stated), the INHIBITION was 66.2%.
As for `CC(C)Cc1noc(CNc2cccc(-c3nnnn3C)c2)n1`, the INHIBITION is -45.29%.
For `COc1nccc(C(F)(F)F)c1C(=O)O`, the INHIBITION is listed as -16.59%.
Consider `O=C(NC[C@H]1C[C@@H]2CN(C(=O)c3ccco3)C[C@@H]2O1)c1ccsc1`, for which the INHIBITION came to 34.93%.
As for `Cc1cccc(NC(=O)c2ccc(-n3cncn3)nn2)n1`, the INHIBITION is recorded as 55.73%.
For `Cc1nn(C)c(Oc2ccccc2)c1CNC1CCOc2ccccc21` (configuration not stated), the INHIBITION was -15.64%.
`Cc1cccc(CN2CCc3[nH]nc(C(=O)N(C)C)c3C2)n1`: the INHIBITION is listed as -25.31%.
For `Cc1nc(CNC(=O)N(C)Cc2cnn(C)c2)cs1` the value was 29.19%; for `CCn1cc(NC(=O)C(C)n2ncc(Cl)c2C)c(C(=O)NC)n1` (configuration not stated), -28.77%.
Consider `CC(C)c1ccc(OCCC(=O)N2CCCC(C(N)=O)C2)cc1` (configuration not stated), for which the INHIBITION worked out at 52.47%.
Regarding `CCc1nnc2n1CCN(C(=O)c1cnc3c(cnn3C(C)C)c1)C2`, the INHIBITION is listed as 24.05%.
Take `CO[C@H]1CN(C(=O)OC(C)(C)C)CC1NCc1ccco1` (some centres not stated): the INHIBITION is recorded as 32.73%.
The figure for `COc1ccccc1-c1cc(C(=O)Nc2nc[nH]n2)[nH]n1` is 19.53%.
